# Activity calls are given as the source filed them. Unless noted, the rule behind the calls is not given here.
# What was measured:
# [1] = anti-His antibody binders, primary screen, artefact control for SMM control protein annotation, biochemical, small-molecule microarray, 635 nm fluorescence (AID 1128); details: anti-His Alexa647 antibody binding, higher = more signal;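 note: score merges feature fluorescence with signal-to-noise for each printed compound spot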
# [2] = test system: Human papillomavirus type 1a E7 protein (residues 1-88); experiment: HPV1a E7 small-molecule binders, primary screen, biochemical, small-molecule microarray, residues 1-88, 635 nm (AID 1129); details: small-molecule microarray binding, fluorescence 635 nm; higher = more signal
# [3] = biological target: Focal adhesion kinase 1 (Homo sapiens) (UniProt Q05397); experiment: small-molecule microarray binders of FAK, primary screen, biochemical, 635/667 nm fluorescence, BSA, DTT (AID 1130); details: PTK2 binding, 635 nm fluorescence, higher = more signal;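 note: composite of spot emission at 667 nm and signal to noise over triplicate slides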
# Sequence of Focal adhesion kinase 1 (Homo sapiens) (Q05397 whole entry, looked up): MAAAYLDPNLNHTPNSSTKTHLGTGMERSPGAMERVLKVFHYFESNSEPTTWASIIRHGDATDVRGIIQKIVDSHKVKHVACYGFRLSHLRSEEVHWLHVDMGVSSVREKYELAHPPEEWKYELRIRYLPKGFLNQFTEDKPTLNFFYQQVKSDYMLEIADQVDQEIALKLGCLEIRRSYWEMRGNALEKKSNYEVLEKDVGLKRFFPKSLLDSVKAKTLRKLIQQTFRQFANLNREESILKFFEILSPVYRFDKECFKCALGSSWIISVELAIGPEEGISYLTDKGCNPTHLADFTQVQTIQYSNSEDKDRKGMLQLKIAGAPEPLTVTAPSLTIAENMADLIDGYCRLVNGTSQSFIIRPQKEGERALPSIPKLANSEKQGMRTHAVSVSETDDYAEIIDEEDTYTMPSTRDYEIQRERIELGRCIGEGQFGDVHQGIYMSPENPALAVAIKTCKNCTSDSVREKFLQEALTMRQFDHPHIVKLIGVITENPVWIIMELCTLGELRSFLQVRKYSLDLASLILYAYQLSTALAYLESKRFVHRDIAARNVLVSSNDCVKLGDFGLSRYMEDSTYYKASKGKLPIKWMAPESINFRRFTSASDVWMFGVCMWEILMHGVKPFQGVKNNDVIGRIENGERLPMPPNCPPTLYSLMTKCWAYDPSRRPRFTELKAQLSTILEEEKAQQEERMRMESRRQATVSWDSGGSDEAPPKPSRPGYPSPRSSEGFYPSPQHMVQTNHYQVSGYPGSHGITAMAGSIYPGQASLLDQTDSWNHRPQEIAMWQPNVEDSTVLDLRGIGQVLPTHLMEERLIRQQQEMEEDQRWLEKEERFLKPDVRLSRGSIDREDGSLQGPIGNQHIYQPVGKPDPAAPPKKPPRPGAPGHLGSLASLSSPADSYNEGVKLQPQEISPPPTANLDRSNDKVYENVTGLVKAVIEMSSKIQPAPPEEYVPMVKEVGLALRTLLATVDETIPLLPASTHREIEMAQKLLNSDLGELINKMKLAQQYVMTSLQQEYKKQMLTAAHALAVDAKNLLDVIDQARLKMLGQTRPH
# [4] = test system: Fibrinogen (Alexa647-labelled); experiment: fibrinogen binders on compound microarrays, profiling panel, artefact control for SMM control-protein annotation, biochemical, small-molecule microarray, 635/667 nm fluorescence (AID 1131); details: fibrinogen-A647 binding fluorescence, higher = more signal;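 note: z-score merges 667 nm fluorescence with per-spot signal-to-noise over triplicate slides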
# [5] = biological target: Follistatin (Homo sapiens) (UniProt P19883); experiment: follistatin binders on small-molecule microarrays, primary screen, biochemical, small-molecule microarray, 635/667 nm fluorescence (AID 1132); details: FST binding, 635 nm fluorescence, higher = more signal
# Sequence of Follistatin (Homo sapiens) (P19883 whole entry, looked up): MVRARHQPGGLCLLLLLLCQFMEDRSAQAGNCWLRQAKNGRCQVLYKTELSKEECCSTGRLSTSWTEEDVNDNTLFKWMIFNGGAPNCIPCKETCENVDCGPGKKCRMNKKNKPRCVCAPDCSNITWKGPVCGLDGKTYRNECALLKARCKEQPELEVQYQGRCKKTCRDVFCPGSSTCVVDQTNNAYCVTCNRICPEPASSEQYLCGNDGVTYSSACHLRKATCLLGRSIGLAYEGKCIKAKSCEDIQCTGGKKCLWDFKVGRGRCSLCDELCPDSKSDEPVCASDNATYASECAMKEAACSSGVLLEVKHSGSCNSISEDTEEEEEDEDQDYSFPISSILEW
# [6] = biological target: Fibroblast growth factor 2 (Homo sapiens) (UniProt P09038); experiment: FGF2 binders on small-molecule microarrays, primary screen, biochemical, small-molecule microarray, 635/667 nm fluorescence (AID 1133); details: small-molecule microarray binding, FGF2, fluorescence 635/667; higher = more signal
# Sequence of Fibroblast growth factor 2 (Homo sapiens) (P09038 whole entry, looked up): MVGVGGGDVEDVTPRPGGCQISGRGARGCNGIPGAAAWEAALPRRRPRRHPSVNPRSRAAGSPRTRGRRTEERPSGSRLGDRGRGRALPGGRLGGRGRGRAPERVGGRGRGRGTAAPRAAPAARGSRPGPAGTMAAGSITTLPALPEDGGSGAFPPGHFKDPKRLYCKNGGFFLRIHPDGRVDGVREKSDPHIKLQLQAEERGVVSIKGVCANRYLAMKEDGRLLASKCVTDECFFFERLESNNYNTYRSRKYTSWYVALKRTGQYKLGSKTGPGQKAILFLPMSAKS
# [7] = mitochondrial membrane potential change in A549 cells, profiling panel, cell-based, JC-1 fluorescence, basal, 24 h, 100 nL (AID 1138); details: higher = more signal;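 note: A549 lung adenocarcinoma cells under basal conditions with no added stimulus; test concentration not given here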
# [8] = test system: Lefty1; experiment: Lefty1 binders on small-molecule microarrays, primary screen, biochemical, small-molecule microarray, 635/667 nm fluorescence (AID 1139); details: small-molecule microarray binding, fluorescence 635/667; higher = more signal
# [9] = test system: wheat germ agglutinin (Triticum aestivum), Alexa647-labelled; experiment: wheat germ agglutinin binders on compound microarrays, profiling panel, artefact control for SMM control-protein annotation, biochemical, small-molecule microarray, 635/667 nm fluorescence (AID 1140); details: WGA-A647 binding, 635 nm fluorescence, higher = more signal;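 note: score merges 667 nm feature emission with signal to noise over triplicate slides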
# [10] = biological target: Luciferin 4-monooxygenase (Photinus pyralis) (UniProt P08659); experiment: firefly luciferase enzyme inhibitors, primary screen, biochemical, luminescence, purified enzyme, 2006 set (AID 1141); details: SteadyGlo luminescence, 30 min, higher = more signal, called active from +8 up or from −8 down;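 note: cell-free assay with purified firefly luciferase at 100 ng per well in PBS; test concentration not given here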
# Sequence of Luciferin 4-monooxygenase (Photinus pyralis) (P08659 whole entry, looked up): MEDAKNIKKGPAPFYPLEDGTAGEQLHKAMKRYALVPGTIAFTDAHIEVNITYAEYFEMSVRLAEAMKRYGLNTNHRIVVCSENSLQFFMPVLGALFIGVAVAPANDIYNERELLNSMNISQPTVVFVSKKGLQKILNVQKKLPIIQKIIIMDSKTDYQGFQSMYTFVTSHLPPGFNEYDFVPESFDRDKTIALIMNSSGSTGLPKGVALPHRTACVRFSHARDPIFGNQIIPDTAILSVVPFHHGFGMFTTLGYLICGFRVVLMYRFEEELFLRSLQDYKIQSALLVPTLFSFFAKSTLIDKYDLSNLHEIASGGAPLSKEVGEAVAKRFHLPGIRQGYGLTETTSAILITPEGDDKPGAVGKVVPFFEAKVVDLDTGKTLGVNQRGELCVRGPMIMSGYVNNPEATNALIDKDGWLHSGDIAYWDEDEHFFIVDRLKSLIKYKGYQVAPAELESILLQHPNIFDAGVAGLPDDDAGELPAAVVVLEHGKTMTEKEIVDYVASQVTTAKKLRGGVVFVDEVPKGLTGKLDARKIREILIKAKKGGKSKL
# [11] = test system: Wnt5a (protein binding on small-molecule microarray); experiment: Wnt5a binders on small-molecule microarray, primary screen, biophysical, 635/667 nm fluorescence (AID 1142); details: 635 nm fluorescence, higher = more signal;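 note: fluorescence read at 667 nm with signal to noise per printed feature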
# [12] = cell viability in Huh7 cells, primary screen, cytotoxicity control for HCV replication inhibitor project, CellTiter-Glo luminescence, basal, 48 h (AID 1143); details: Huh7 HCV replicon, higher = more signal, called active from +8 up or from −8 down;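 note: Huh7 hepatoma cells carrying a hepatitis C replication reporter with no stimulus; test concentration not given here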
# [13] = P. aeruginosa biofilm formation inhibitors, primary screen, PAO1 strain, BacTiter-Glo luminescence, LB-PBS (AID 1144); details: 12 h, higher = more signal
# [14] = CREB reporter modulators without forskolin, primary screen, cell-based, PC12, CRE-LacZ reporter, unstimulated (AID 1145); details: no forskolin, luminescence, 4.5 h, higher = more signal, called active from +8 up or from −8 down
# [15] = CREB reporter modulators under forskolin, primary screen, cell-based, PC12, CRE-LacZ reporter, forskolin-stimulated (AID 1146); details: luminescence, 4.5 h, higher = more signal, called active from +8 up or from −8 down;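 note: PC12 cells with 6xCRE LacZ reporter stimulated by forskolin 10 µM; beta-galactosidase reporter signal reflecting CREB driven transcription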
# [16] = biological target: Streptavidin (Streptomyces avidinii) (UniProt P22629); experiment: streptavidin binders on small-molecule microarray, primary screen, artefact control for SMM compound annotation, biophysical, 635/667 nm fluorescence (AID 1147); details: streptavidin binding, higher = more signal;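 note: signal reflects streptavidin binding to arrayed compounds as a control protein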
# Sequence of Streptavidin (Streptomyces avidinii) (P22629 whole entry, looked up): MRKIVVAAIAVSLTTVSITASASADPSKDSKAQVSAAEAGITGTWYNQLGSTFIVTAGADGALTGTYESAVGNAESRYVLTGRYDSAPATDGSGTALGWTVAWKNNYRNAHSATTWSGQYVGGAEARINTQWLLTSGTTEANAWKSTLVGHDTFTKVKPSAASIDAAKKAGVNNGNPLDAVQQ
# [17] = small-molecule binders of probe aInhba, primary screen, biochemical, small-molecule microarray, 635/667 nm fluorescence (AID 1148); details: higher = more signal;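 note: score merges 667nm spot fluorescence with signal-to-noise for antibody binding to printed compounds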
# [18] = biological target: Torsin-1A (Homo sapiens) (UniProt O14656); experiment: torsin A binders from cell lysate, primary screen, small-molecule microarray, wild-type, 635/667 nm (AID 1149); details: COS7 hTOR1A-WT lysate, 635 nm fluorescence, higher = more signal
# Sequence of Torsin-1A (Homo sapiens) (O14656 whole entry, looked up): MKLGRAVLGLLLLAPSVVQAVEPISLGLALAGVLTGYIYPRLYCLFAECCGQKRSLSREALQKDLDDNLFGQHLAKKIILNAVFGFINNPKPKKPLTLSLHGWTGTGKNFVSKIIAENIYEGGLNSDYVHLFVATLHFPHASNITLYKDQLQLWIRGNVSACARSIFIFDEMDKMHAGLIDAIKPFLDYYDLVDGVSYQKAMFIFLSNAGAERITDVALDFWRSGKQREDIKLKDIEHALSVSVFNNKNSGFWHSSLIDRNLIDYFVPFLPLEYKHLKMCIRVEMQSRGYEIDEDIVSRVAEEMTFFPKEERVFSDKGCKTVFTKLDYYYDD
# [19] = biological target: Torsin-1A (Homo sapiens) (UniProt O14656); experiment: small-molecule binders of mutant TOR1A in lysate, primary screen, cell lysate, small-molecule microarray, COS7 lysate, 635/667 nm fluorescence (AID 1150); details: COS7 hTOR1A mutant lysate, 635 nm fluorescence, higher = more signal;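 note: score pools 667 nm emission and signal to noise measuring lysate protein binding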
# [20] = test system: Sonic hedgehog protein (Shh); experiment: small-molecule binders of Shh protein, primary screen, biochemical, small-molecule microarray, 635/667 nm fluorescence (AID 1151); details: small-molecule microarray binding, 635 nm fluorescence; higher = more signal;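 note: Shh protein binding to compounds spotted on small-molecule microarray slides; score combines spot fluorescence intensity with signal-to-noise across triplicate slides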
SMILES,composite z-score [1],composite z-score [2],composite z-score [3],composite z-score [4],composite z-score [5],composite z-score [6],z-score [7],composite z-score [8],composite z-score [9],z-score [10],composite z-score [11],z-score [12],z-score [13],z-score [14],z-score [15],composite z-score [16],composite z-score [17],composite z-score [18],composite z-score [19],composite z-score [20]
C=CCC(OC(C)=O)[C@@H]1[C@@H](N(Cc2ccc(-c3cccc(C(F)(F)F)c3)o2)C(=O)Cc2ccc(OC)cc2)c2cc(OCCCO)ccc2N1C(=O)c1ccc2ccccc2n1 (stereo not given in full),0.292,-1.64,-0.236,-0.665,0.767,-0.149,-0.448,0.0089,0.113,0.471 (inactive),-0.162,-1.45 (inactive),0.6 (inactive),0.339 (inactive),0.792 (inactive),-0.356,0.0517,0.0833,-0.475,0.38
COc1cc2c(cc1O)C(c1ccc(CN3CCCC3)cc1)N(Cc1cccc(OC(F)(F)F)c1)CC2 (stereo not given),1.67,0.879,-0.425,0.406,1.22,0.476,-2.01,0.242,0.625,-1.37 (inactive),-0.0324,-5.42 (inactive),1.15 (inactive),0.0924 (inactive),0.248 (inactive),0.0307,-0.15,0.47,1.13,0.345
O=C1N(Cc2ccccc2)c2ccccc2[C@H]2OC(c3ccc(OCCCO)cc3)=N[C@@]12Cc1ccccc1,2.1,1.19,0.6,0.696,1.35,1.52,-1.4,0.584,0.694,-2.98 (inactive),0.806,-4.93 (inactive),-0.0376 (inactive),0.708 (inactive),-1.07 (inactive),0.0454,0.147,-0.0599,0.242,1.64
C=CCOC(=O)[C@H]1[C@@H]2C(=O)O[C@@H](c3ccccc3)[C@@H](c3ccccc3)N2[C@@H](c2ccc(OCCOC(=O)[C@@H]3C[C@@H]4C(=O)N[C@@H](Cc5ccccc5)C(=O)N4[C@@H]3c3ccc(O)cc3)cc2)[C@]12C(=O)Nc1ccccc12,1.78,1.19,1.53,0.911,1.32,1.33,-1.15,0.948,1.2,-0.497 (inactive),0.5,0.247 (inactive),-0.661 (inactive),0.679 (inactive),-0.158 (inactive),0.537,-0.0762,0.83,0.8,1.03
CN(C)CCCCNC(=O)[C@H]1C[C@H]2C(=O)NCC(=O)N2[C@H]1c1cccc(OCCO)c1,0.465,-0.74,-0.539,-1.59,0.991,0.817,0.411,0.748,0.169,1.59 (inactive),0.133,0.344 (inactive),-0.254 (inactive),-0.398 (inactive),0.586 (inactive),-1.04,-0.202,0.0774,-0.0032,2.19
O=C1C2C=CC(C(O)c3cccc(O)c3)N(Nc3ccccc3F)C2C(=O)N1c1ccccc1 (stereo not given),0.933,0.137,0.158,0.327,0.434,-0.214,-0.846,0.474,0.248,0.883 (inactive),-0.333,-6.08 (inactive),-2.21 (inactive),-0.471 (inactive),-0.556 (inactive),-0.344,-0.21,-0.701,0.239,0.0048
C/C=C/CN(C(=O)C#Cc1ccccc1)[C@H](CO[Si](C)(C)C(C)(C)C)c1ccccc1,-1.73,-0.0136,-0.1,-2.12,-1.52,-1.25,0.2,-0.977,-1.7,-0.178 (inactive),-0.515,-4.31 (inactive),1.09 (inactive),1.94 (inactive),-0.757 (inactive),-1.06,-0.353,-0.724,-0.841,0.248
COc1cc2c(cc1O)C(c1ccc(CN3CCCC3)cc1)N(Cc1ccc([N+](=O)[O-])o1)CC2 (stereo not given),0.27,-0.96,-0.537,0.121,-0.147,0.253,1,-0.606,0.522,-0.659 (inactive),-0.176,-0.192 (inactive),0.85 (inactive),0.299 (inactive),0.292 (inactive),-0.231,-0.105,0.714,0.623,-0.0987
C[C@H]1C2[C@H](Cc3ccccc3)NC(=O)[C@]23C(=O)NCC(=O)N2CCC[C@H]2C(=O)NC/C=C\C/C=C/C3[C@@H]2O[C@]12C (stereo not given in full),-0.151,-0.0402,-0.258,-0.454,0.278,1.1,0.546,0.0393,-0.121,-1.25 (inactive),0.0076,0.493 (inactive),0.716 (inactive),0.495 (inactive),-0.294 (inactive),-0.744,-0.018,-0.266,-0.618,1.2
O=C1OCCC/C=C\[C@H]2OC34C=CCN(Cc5ccccc5)C(=O)[C@H]3N(CCCCCO)C(=O)[C@@H]4C12 (stereo not given in full),-0.862,-1.2,-0.603,-1.62,-1.07,-0.883,0.537,-0.696,-1.09,-0.984 (inactive),-0.238,0.255 (inactive),1.2 (inactive),0.732 (inactive),0.327 (inactive),-1.26,-0.186,-0.234,-1.75,0.168

# Source: PubChem BioAssay
